# Results published in PubChem BioAssay (Tox21).
# Inconclusive results are not listed. Activity calls are given as the source filed them. The call rests on the fitted dose curve; in most records, active means well fitted cell-killing curve with a large enough effect in the repeat runs; inconclusive means weak or mixed curves, or effect the other way; inactive means no such curve, though single readings can be large or run the other way.
# Assay: qHTS assay to identify small molecule agonists of the vitamin D receptor (VDR) signaling pathway - cell viability counter screen (AID 743224); further: nearly all actives have a fitted effect of over 50% in size
# Conditions: VDR-bla HEK293T viability, CellTiter-Glo luminescence, 16 h; series mostly up to 62.6 µM; activity change, negative = cytotoxicity: at the top concentration
# Source text: U.S. Tox21 Program National Center for Advancing Translational Sciences [NCATS] NIH Chemical Genomics Center [NCGC] U.S. Environmental Protection Agency [EPA] National Institutes of Environmental Health Sciences [NIEHS] National Toxicology Program [NTP] U.S. Food and Drug Administration [FDA] Tox21 Assay Overview: The vitamin D receptor (VDR), a member of nuclear hormone receptor superfamily, plays a critical role in calcium homeostasis and bone metabolism. It is also involved in cell differentiation and growth, and thrombogenicity. […] The cytotoxicity of the Tox21 compound library against the VDR-bla cell line was tested in parallel by measuring the cell viability using CellTiter-Glo assay (Promega, Madison, WI) in the same wells.
# Tox21 Assay Protocol Summary: VDR-bla cells were dispensed at 2,000 cells/6 uL/well into black wall/clear-bottom 1536-well plates using a Multidrop Combi (Thermo Fisher Scientific, Waltham, MA) dispenser. After the assay plates were incubated at a 37C and 5% CO2 for 4 h, 23 nL of compounds dissolved in DMSO, positive controls or DMSO only was transferred to the assay plate by a Pintool station (Kalypsys, San Diego, CA). The plates were incubated at 37C and 5% CO2 for 16 h. After 1 uL of LiveBLAzerTM B/G FRET substrate was added using a Bioraptr Flying Reagent Dispenser (FRD) workstation (Beckman Coulter, Indianapolis, IN, USA), the plates were incubated at room temperature for 2 h, and fluorescence intensity was measured by an Envision plate reader (PerkinElmer, Shelton, CT). For cell viability readout that measures cytotoxicity, 3 ul/well of CellTiter-Glo reagent was added into the assay plates using a FRD. After 30 min incubation at room temperature, the luminescence intensity in the plates was measured using a ViewLux (PerkinElmer) plate reader.
# On the % scale 0 is the no-effect control and ±100 the full control effect.
row,SMILES,"activity change, negative = cytotoxicity"
1,Cn1c(N)nc2nc[nH]c2c1=O,0.923% (inactive)
2,CCCCCCCCCCCCCCCC(=O)OC/C=C(C)/C=C/C=C(C)/C=C/C1=C(C)CCCC1(C)C,-10.5% (inactive)
3,C[C@@H](C1=C(CCN(C)C)Cc2ccccc21)c1ccccn1,-7.84% (inactive)
4,c1ccc(CNCc2ccccc2)cc1,-3.44% (inactive)
5,Cc1cccc(C(C)(C)C)c1O,9.06% (inactive)
6,CCOc1ccc2[nH]cc(C(=O)NCc3ccccc3)c(=O)c2n1,-5.71% (inactive)
7,CC(C)CCCCCCOC(=O)c1ccc(C(=O)OCCCCCCC(C)C)c(C(=O)OCCCCCCC(C)C)c1,-10.6% (inactive)
8,O=C(Cl)c1c(Cl)cccc1Cl,5.43% [at 81.1 µM] (inactive)
9,Nc1nc(CC(=O)O)cs1,6.48% [at 81.1 µM] (inactive)
10,S=C(S)NCCNC(=S)S,3.51% (inactive)
11,CN(C)CCCOc1nn(Cc2ccccc2)c2ccccc12,-23.7% (inactive)
12,CC(C)(C)c1ccc(S)cc1,20.8% (inactive)
13,CCCCOC(=O)c1ccccc1C(=O)OCC(CC)CCCC (stereo not given),-0.553% (inactive)
14,Cc1ccc(C(C)c2ccc(C)c(C)c2)cc1C,-22.4% (inactive)
15,CC(=O)NCCCS(=O)(=O)O,17.4% [at 29.1 µM] (inactive)
16,Cc1cc(NC(=O)C(=O)O)cc(C)c1Oc1ccc(O)c2c1CCC2,4.87% (inactive)
17,CCN(CC)CCOC(=O)C1(c2ccccc2)CCCC1,-7.32% (inactive)
18,OCCC1CCCCN1 (stereo not given),-4.21% [at 81.1 µM] (inactive)
19,CN(C(=O)CCCOc1ccc2[nH]c(=O)ccc2c1)C1CCCCC1,5.02% (inactive)
20,CC(C)NCC(O)COc1ccc(CC(N)=O)cc1 (stereo not given),-20.5% (inactive)

row,SMILES,"activity change, negative = cytotoxicity"
1,CC(=O)O[C@@H]1C(=O)O[C@@H]2[C@H]1OC(=O)[C@@H]2OC(C)=O,-0.349% (inactive)
2,O=C1Nc2cc(Cl)ccc2Oc2ccccc21,16.2% (inactive)
3,Cc1ccc(C)o1,2.93% [at 81.1 µM] (inactive)
4,NC(N)=N/N=C/c1c(Cl)cccc1Cl,1.09% (inactive)
5,CC(C)(C)c1ccc(OCC2CO2)cc1 (stereo not given),1.6% [at 81.1 µM] (inactive)
6,Nc1nc(N)c(-c2ccccc2)s1,0.634% (inactive)
7,CC[C@H](C)[C@@H](C(=O)O)n1sc2ccccc2c1=O,-12.8% (inactive)
8,CC(C)(C)c1cc(O)c(C(C)(C)C)cc1O,-26.5% (inactive)
9,CCCCOc1cc(C(=O)OCCN(CC)CC)ccc1N,5.7% (inactive)
10,CCN(CC)C(C)=O,-0.605% [at 81.1 µM] (inactive)
11,NC[C@H]1O[C@H](O[C@H]2[C@H](O)[C@@H](O[C@H]3O[C@H](CO)[C@@H](O)[C@H](N)[C@H]3O)[C@H](N)C[C@@H]2N)[C@H](O)[C@@H](O)[C@@H]1O,-10.2% [at 5.95 µM] (inactive)
12,COC(=O)C(C)=O,-20.9% [at 81.1 µM] (inactive)
13,O=[N+]([O-])c1cccc(Cl)c1Cl,1.18% (inactive)
14,CCCCCC(CO)CCC (stereo not given),15.4% (inactive)
15,NC(=S)N/N=C/c1cccnc1,-5.76% (inactive)
16,C=CC(C)(CCC=C(C)C)OC(=O)c1ccccc1 (stereo not given),-26% (inactive)
17,CCC(=O)OC(C)(C)C1CC=C(C)CC1 (stereo not given),-0.225% (inactive)
18,CCCCCCOC(=O)CCC,2.52% (inactive)
19,CC1CCc2cc(F)cc3c(=O)c(C(=O)O)cn1c23 (stereo not given),7.8% (inactive)
20,CCN(CC)C(C)CN1c2ccccc2Sc2ccccc21 (stereo not given),-7.42% (inactive)
